Measured values: PMC7862700, “An all-to-all approach to the identification of sequence-specific readers for epigenetic DNA modifications on cytosine”

Legend:
Experiment in all cases: DAPPL (digital affinity profiling via proximity ligation, sequencing); 10 mM Tris-HCl pH 7.5, 50 mM NaCl, 1 mM DTT, 4% glycerol, room temperature, 30 min; GST-TFs on glutathione beads, 16-mer random dsDNA library, 0.1% formaldehyde crosslink after washing; high values mean tight binding
Details in all cases: protein: recombinant; tags: N-terminal GST; dsDNA, one strand shown
[1] = biological target: T1, ERF (Homo sapiens, UniProt P50548 1-548)
T1 sequence: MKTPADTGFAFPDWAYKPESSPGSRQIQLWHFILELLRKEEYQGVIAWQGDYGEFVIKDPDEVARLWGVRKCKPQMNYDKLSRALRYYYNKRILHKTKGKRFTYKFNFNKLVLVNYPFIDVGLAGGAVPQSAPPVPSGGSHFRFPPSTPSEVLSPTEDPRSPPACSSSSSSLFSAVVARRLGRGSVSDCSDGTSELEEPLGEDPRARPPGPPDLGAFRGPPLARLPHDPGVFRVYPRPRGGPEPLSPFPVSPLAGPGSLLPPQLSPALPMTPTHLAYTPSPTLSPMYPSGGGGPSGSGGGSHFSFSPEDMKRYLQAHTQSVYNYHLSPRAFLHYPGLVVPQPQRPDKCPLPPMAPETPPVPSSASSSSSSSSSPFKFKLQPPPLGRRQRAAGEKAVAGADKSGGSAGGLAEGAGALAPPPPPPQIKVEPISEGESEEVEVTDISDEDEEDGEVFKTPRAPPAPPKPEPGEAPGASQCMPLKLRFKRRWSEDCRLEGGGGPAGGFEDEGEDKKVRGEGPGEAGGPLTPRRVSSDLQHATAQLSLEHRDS
Outline: (§1)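 Binding signal is each hexamer's read frequency for a factor divided by its frequency in the tag-only sample. The factors were GST-fused human transcription factors from yeast, captured on glutathione beads, DNA-barcoded and pooled with that sample. Pools were incubated with 200 nmole of a random double-stranded 16-mer DNA library in Tris/NaCl/DTT/glycerol buffer at room temperature for 30 min, then washed, crosslinked with 0.1% formaldehyde, proximity-ligated with BsaI/T4 ligase (1 h, 37 °C), PCR-amplified and sequenced on an Illumina NextSeq500.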

[2] = biological target: T2, ETV3L (Homo sapiens, UniProt Q6ZN32 1-361)
T2 sequence: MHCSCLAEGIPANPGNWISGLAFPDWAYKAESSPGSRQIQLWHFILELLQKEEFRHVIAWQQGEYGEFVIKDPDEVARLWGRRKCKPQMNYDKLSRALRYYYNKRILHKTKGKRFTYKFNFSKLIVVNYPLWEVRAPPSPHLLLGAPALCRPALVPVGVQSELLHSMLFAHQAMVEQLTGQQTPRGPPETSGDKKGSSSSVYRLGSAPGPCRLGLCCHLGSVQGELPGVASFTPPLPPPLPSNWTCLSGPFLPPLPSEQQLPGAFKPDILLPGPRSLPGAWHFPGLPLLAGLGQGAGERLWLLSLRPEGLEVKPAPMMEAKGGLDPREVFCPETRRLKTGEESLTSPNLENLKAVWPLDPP
Outline: as §1

[3] = biological target: T3, ETS2 (Homo sapiens, UniProt P15036 1-469)
T3 sequence: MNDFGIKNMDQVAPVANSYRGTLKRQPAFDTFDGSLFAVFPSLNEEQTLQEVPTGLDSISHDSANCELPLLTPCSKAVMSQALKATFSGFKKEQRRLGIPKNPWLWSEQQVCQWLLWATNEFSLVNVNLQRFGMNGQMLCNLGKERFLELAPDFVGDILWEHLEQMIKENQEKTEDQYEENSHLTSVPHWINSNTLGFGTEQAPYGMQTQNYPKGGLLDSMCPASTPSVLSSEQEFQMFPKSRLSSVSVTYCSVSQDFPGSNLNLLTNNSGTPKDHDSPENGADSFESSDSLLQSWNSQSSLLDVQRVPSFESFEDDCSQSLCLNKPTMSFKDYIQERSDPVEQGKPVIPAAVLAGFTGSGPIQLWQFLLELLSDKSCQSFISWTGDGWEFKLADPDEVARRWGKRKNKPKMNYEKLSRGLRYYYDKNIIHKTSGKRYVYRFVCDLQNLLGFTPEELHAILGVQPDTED
Outline: as §1

[4] = biological target: T4, SPDEF (Homo sapiens, UniProt O95238 1-335)
T4 sequence: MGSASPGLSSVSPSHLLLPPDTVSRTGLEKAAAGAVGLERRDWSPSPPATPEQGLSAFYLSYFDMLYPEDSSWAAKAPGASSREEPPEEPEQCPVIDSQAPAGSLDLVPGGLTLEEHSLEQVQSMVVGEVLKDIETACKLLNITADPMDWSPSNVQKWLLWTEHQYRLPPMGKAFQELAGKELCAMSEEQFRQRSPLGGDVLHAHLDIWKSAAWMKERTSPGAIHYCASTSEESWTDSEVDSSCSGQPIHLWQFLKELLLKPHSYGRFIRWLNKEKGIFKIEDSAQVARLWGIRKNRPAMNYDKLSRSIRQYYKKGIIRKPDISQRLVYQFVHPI
Outline: as §1

[5] = biological target: T5, ETV7 (Homo sapiens, UniProt Q9Y603 1-341)
T5 sequence: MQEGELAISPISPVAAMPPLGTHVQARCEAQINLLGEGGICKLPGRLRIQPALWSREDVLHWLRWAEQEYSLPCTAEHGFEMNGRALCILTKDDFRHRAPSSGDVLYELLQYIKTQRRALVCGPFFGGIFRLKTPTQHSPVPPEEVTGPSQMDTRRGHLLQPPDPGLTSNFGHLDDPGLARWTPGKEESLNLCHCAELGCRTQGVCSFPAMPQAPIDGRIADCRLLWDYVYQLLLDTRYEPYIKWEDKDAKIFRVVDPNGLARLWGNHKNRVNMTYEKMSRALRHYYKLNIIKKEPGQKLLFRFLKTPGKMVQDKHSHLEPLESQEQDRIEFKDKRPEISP
Outline: as §1

[6] = biological target: T6, ELF5 (Homo sapiens, UniProt Q9UKW6-2 1-255)
T6 sequence: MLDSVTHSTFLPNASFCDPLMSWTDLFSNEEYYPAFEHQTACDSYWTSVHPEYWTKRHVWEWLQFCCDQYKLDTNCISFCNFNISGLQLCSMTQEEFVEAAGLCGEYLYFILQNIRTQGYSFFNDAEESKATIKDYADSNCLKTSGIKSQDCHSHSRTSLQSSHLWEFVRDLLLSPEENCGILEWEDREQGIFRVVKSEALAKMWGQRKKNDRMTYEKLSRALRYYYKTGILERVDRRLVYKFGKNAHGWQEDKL
Outline: as §1

[7] = biological target: T7, ETV3 (Homo sapiens, UniProt P41162-2 1-143)
T7 sequence: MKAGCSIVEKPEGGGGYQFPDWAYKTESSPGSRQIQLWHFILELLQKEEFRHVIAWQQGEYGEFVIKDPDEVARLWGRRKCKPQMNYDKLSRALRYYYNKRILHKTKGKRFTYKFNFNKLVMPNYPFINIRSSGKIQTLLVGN
Outline: as §1

[8] = biological target: ETV6 (Homo sapiens, UniProt P41212 1-452)
Outline: as §1

Chain of ETV6 (P41212 whole entry): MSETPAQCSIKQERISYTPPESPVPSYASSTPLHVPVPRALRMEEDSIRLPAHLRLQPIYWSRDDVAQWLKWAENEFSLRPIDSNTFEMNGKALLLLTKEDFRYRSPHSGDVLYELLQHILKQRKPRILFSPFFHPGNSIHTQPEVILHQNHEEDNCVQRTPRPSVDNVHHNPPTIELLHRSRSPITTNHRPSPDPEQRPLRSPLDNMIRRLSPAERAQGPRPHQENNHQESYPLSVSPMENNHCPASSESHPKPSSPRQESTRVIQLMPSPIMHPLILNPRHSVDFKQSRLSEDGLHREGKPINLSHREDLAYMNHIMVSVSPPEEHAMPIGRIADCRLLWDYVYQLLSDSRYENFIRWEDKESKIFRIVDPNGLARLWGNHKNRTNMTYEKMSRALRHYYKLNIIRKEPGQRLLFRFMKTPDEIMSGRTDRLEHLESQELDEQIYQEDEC

| Sequence | binding signal [1] | binding signal [2] | binding signal [3] | binding signal [4] | binding signal [5] | binding signal [6] | binding signal [7] | binding signal [8] |
| --- | --- | --- | --- | --- | --- | --- | --- | --- |
| AACCCC | 1.03 fold enrichment (6-mer frequency, TF over GST control) | 1.18 fold enrichment (6-mer frequency, TF over GST control) | 1.21 fold enrichment (6-mer frequency, TF over GST control) | 1.14 fold enrichment (6-mer frequency, TF over GST control) | 1.11 fold enrichment (6-mer frequency, TF over GST control) | 1.13 fold enrichment (6-mer frequency, TF over GST control) | 1.07 fold enrichment (6-mer frequency, TF over GST control) | 1.18 fold enrichment (6-mer frequency, TF over GST control) |
| TAAGAA | 1.11 fold enrichment (6-mer frequency, TF over GST control) | 1.09 fold enrichment (6-mer frequency, TF over GST control) | 1.03 fold enrichment (6-mer frequency, TF over GST control) | 1.06 fold enrichment (6-mer frequency, TF over GST control) | 1.12 fold enrichment (6-mer frequency, TF over GST control) | 1.03 fold enrichment (6-mer frequency, TF over GST control) | 1.07 fold enrichment (6-mer frequency, TF over GST control) | 1.08 fold enrichment (6-mer frequency, TF over GST control) |
| TCTACT | 1.42 fold enrichment (6-mer frequency, TF over GST control) | 1.51 fold enrichment (6-mer frequency, TF over GST control) | 1.41 fold enrichment (6-mer frequency, TF over GST control) | 1.42 fold enrichment (6-mer frequency, TF over GST control) | 1.32 fold enrichment (6-mer frequency, TF over GST control) | 1.37 fold enrichment (6-mer frequency, TF over GST control) | 1.2 fold enrichment (6-mer frequency, TF over GST control) | 1.41 fold enrichment (6-mer frequency, TF over GST control) |
| ATAGAA | 1.1 fold enrichment (6-mer frequency, TF over GST control) | 1.1 fold enrichment (6-mer frequency, TF over GST control) | 1.07 fold enrichment (6-mer frequency, TF over GST control) | 1.02 fold enrichment (6-mer frequency, TF over GST control) | 1.16 fold enrichment (6-mer frequency, TF over GST control) | 1.04 fold enrichment (6-mer frequency, TF over GST control) | 1.1 fold enrichment (6-mer frequency, TF over GST control) | 1.13 fold enrichment (6-mer frequency, TF over GST control) |
| TTAATG | 1.05 fold enrichment (6-mer frequency, TF over GST control) | 1.19 fold enrichment (6-mer frequency, TF over GST control) | 1.2 fold enrichment (6-mer frequency, TF over GST control) | 1.19 fold enrichment (6-mer frequency, TF over GST control) | 1.26 fold enrichment (6-mer frequency, TF over GST control) | 1.19 fold enrichment (6-mer frequency, TF over GST control) | 1.21 fold enrichment (6-mer frequency, TF over GST control) | 1.19 fold enrichment (6-mer frequency, TF over GST control) |
| AACTCG | 1.44 fold enrichment (6-mer frequency, TF over GST control) | 1.43 fold enrichment (6-mer frequency, TF over GST control) | 1.31 fold enrichment (6-mer frequency, TF over GST control) | 1.31 fold enrichment (6-mer frequency, TF over GST control) | 1.33 fold enrichment (6-mer frequency, TF over GST control) | 1.35 fold enrichment (6-mer frequency, TF over GST control) | 1.4 fold enrichment (6-mer frequency, TF over GST control) | 1.33 fold enrichment (6-mer frequency, TF over GST control) |
| TTCTGA | 1.16 fold enrichment (6-mer frequency, TF over GST control) | 1.35 fold enrichment (6-mer frequency, TF over GST control) | 1.43 fold enrichment (6-mer frequency, TF over GST control) | 1.38 fold enrichment (6-mer frequency, TF over GST control) | 1.19 fold enrichment (6-mer frequency, TF over GST control) | 1.26 fold enrichment (6-mer frequency, TF over GST control) | 1.37 fold enrichment (6-mer frequency, TF over GST control) | 1.3 fold enrichment (6-mer frequency, TF over GST control) |
